Measurements from PubChem BioAssay (NCI).
The panel holds about 83,000 compounds, 20% with a hit somewhere; the sample as a whole holds those more often.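 In brief: 96-well plates, 48 h treatment, single concentration, percent growth endpoint.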 Unmarked numbers belong to inactive results. Active and inactive are the calls of the source. Rule for the calls: active = growth percent below 10; inactive = the rest.

Experiments:
Experiment in all cases: NCI-60 one-dose screen, 48 h (100 = growth as untreated, 0 = no growth, -100 = all killed)
NCI-H23 lung = conditions: 10 µM unless noted
NCI-H460 lung = conditions: 10 µM unless noted
786-0 renal = conditions: 10 µM unless noted
DU-145 prostate = conditions: 10 µM unless noted
MDA-MB-231 breast = conditions: 10 µM unless noted
SF-268 CNS = conditions: 10 µM unless noted
SF-539 CNS = conditions: 10 µM unless noted
UACC-257 melanoma = conditions: 10 µM unless noted
HCT-15 colon = conditions: 10 µM
PC-3 prostate = conditions: 10 µM unless noted
SK-MEL-5 melanoma = conditions: 10 µM unless noted
LOX IMVI melanoma = conditions: 10 µM unless noted
SK-MEL-28 melanoma = conditions: 10 µM unless noted
SN12C renal = conditions: 10 µM unless noted
NCI/ADR-RES ovarian = conditions: 10 µM unless noted
SW-620 colon = conditions: 10 µM unless noted
MCF7 breast = conditions: 10 µM unless noted
HCT-116 colon = conditions: 10 µM unless noted
HCC-2998 colon = conditions: 10 µM unless noted
KM12 colon = conditions: 10 µM unless noted

| SMILES | growth (NCI-H23 lung) | growth (NCI-H460 lung) | growth (786-0 renal) | growth (DU-145 prostate) | growth (MDA-MB-231 breast) | growth (SF-268 CNS) | growth (SF-539 CNS) | growth (UACC-257 melanoma) | growth (HCT-15 colon) | growth (PC-3 prostate) | growth (SK-MEL-5 melanoma) | growth (LOX IMVI melanoma) | growth (SK-MEL-28 melanoma) | growth (SN12C renal) | growth (NCI/ADR-RES ovarian) | growth (SW-620 colon) | growth (MCF7 breast) | growth (HCT-116 colon) | growth (HCC-2998 colon) | growth (KM12 colon) |
| --- | --- | --- | --- | --- | --- | --- | --- | --- | --- | --- | --- | --- | --- | --- | --- | --- | --- | --- | --- | --- |
| CC(C)OC(=S)[S-].[Au+].c1ccc([PH+](c2ccccc2)c2ccccc2)cc1 | 42.4% | 79.5% | 2.78% (active) | 50% | -14.3% (active) | 18.2% | 7.83% (active) | 28.1% | -14.2% (active) | 42.9% | 30.2% | -64.9% (active) | 16.5% | 16.7% | 67.6% | -59.2% (active) | 2.73% (active) | 13.9% | 50.8% | 69.4% |
| COc1ccc(C(=O)c2ccc([As]=O)cc2)cc1 (stereo unspecified) | – | -62.5% (active) | -99.5% (active) | – | -71% (active) | -83.5% (active) | -91.6% (active) | -95.7% (active) | -73% (active) | -86.3% (active) | -99.5% (active) | -97.1% (active) | -87.1% (active) | -52.8% (active) | -5.33% (active) | -64.4% (active) | -20.3% (active) | -83.3% (active) | -88.5% (active) | -93.7% (active) |
| ClCCN(CCCl)C(c1ccccc1)c1ccc(Cl)cc1 (stereo unspecified) | 77.3% | – | 87.5% | 69.5% | 75.7% | 61.5% | 71.7% | 90.9% | 82.9% | 52% | 54.9% | 81.3% | 102% | 41.1% | 79% | 51.6% | – | 79.5% | 68.6% | 89.5% |
